Only some compounds are listed: those with a hit (about 7.6% of all), similar ones and a draw of the others.
Gal4-VP16 FLuc: counter-screen for ROR gamma inhibitors: Gal4-VP16 reporter | Drosophila S2 Gal4-VP16 UAS-luciferase, luminescence, 20 h | Potency, µM (top dose mostly 53.6 µM), for the others: at the top dose activity, negative = inhibition, hits mostly inhibitors | 3.5% of 310,000 active;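 note: Gal4-VP16 expression switched on by copper sulfate through the metallothionein promoter; potency is the fitted concentration of half-maximal effect; % is set by controls: 0 for no effect and ±100 for the full control effect; nearly all actives have a fitted effect of over 50% in size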
p53 reactivation: restores transcriptional activity of mutant p53 | Potency, µM (series often up to 92.2 µM), without a hit: at the highest dose activity change, positive = activation, most hits filed as activators | 0.063% of 320,000 active | H1299 p53-A138V BP100-luciferase reporter, luminescence, 24 h | AID 504706; note: potency is the fitted concentration of half-maximal effect; % of control where 0% means no effect; nearly all actives have a fitted effect of over 45% in size
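p53-null H1299 cells stably carrying temperature-sensitive p53-A138V and a BP100-luciferase reporter were pinned with compounds (4-point, 1:5 series) and held 24 hrs at 37 deg C. Luminescence was read 10 min after detection reagent.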
ELG1 repair inh: blocks ELG1-dependent DNA repair in HEK293T cells | HEK293T ELG1-luciferase reporter, luminescence, 16 h; DNA damage induced by 5-fluorouridine | Potency, µM (doses to about 46.1 µM), for inactives: top-dose activity change, negative = inhibition, actives largely listed as inhibitors | 2.3% of 330,000 active | AID 504467; note: potency is the fitted concentration of half-maximal effect; % is set by controls: 0 for no effect and ±100 for the full control effect; nearly all actives have a fitted effect of over 55% in size
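Overnight (16 hr) co-exposure of 2,000 cells/well to 5-fluorouridine and compound at 37 °C preceded detection. Luciferase was quantified via ONE-Glo luminescence; loss of signal denotes inhibition.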
Giardia kill: Giardia lamblia killing; Giardia lamblia trophozoite viability; activity change, % at 7.66 µM, hits read low; 0.15% of 340,000 active; in the data active = activity change below about -80%; inconclusive = between about -30% and that limit;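 note: parasites exposed to compound for two days anaerobically before the ATP read; % is set by controls: 0 for no effect and ±100 for the full control effect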
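Giardia trophozoites, 100 cells per well, were exposed to compounds for 48 hrs at 37 deg C under anaerobic conditions; viability was then read as ATP content by bioluminescence after 15-30 min at room temperature.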
BRCA1 expr act: activators of BRCA1 expression. AID 624202. Potency, µM (series often up to 46.1 µM), inactives show top-dose activation, hits mostly activators. 1.1% of 380,000 active. MCF7-BRCA1-FFLuc reporter, luminescence, 48 h; response scale: scaled: vehicle 0%, 10 µM genistein 100%; note: potency is the fitted concentration of half-maximal effect; nearly all actives have a fitted effect of over 80% in size
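First, MCF7-BRCA1-FFLuc cells (2000/well) attach for 2 h; next, compounds are pin-added and incubated 48 h at 37 °C; finally, luciferase reagent is added and luminescence read after 15 min.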
RORg inh: inhibitors of mouse ROR gamma transcriptional activity; P51450; Potency, µM (doses to about 53.6 µM), for inactives: at the top dose activity change, negative = inhibition, actives largely listed as inhibitors; 5.4% of 310,000 active; Drosophila S2 Gal4-RORgamma UAS-luciferase reporter, 20 h; note: potency is the fitted concentration of half-maximal effect; % is set by controls: 0 for no effect and ±100 for the full control effect; nearly all actives have a fitted effect of over 60% in size
Target sequence (P51450 whole entry, looked up, the tested form may be a part): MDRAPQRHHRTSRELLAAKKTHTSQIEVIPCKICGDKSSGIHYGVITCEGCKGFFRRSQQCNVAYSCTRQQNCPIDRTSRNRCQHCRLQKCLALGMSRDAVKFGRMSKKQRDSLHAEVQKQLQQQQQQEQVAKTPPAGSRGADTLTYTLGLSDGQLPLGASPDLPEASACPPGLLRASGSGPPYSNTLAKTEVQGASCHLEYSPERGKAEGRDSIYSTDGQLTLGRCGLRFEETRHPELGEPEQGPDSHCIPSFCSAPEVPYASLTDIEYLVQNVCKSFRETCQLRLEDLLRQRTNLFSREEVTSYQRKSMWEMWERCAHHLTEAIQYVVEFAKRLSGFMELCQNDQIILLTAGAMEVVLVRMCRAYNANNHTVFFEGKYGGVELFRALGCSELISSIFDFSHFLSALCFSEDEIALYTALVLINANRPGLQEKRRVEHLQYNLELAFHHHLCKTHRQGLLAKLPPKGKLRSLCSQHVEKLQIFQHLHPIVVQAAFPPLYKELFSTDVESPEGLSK
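In this cell-based reporter format, copper sulfate (700 uM final) drives Gal4–ROR gamma fusion expression from a metallothionein promoter in Drosophila Schneider cells; compounds preincubated 1 hr, reporter read after 20 hr at ambient temperature.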
* hit, by the source's call; ? = inconclusive; · = not tested or not shown; [ ] = another dose, or the depositor's remark. Unless noted, calls come from the whole dose curve; as a rule, active = well fitted curve in the direction sought with a large enough effect; inconclusive = small, poorly fitted or top-dose-only effect, or another doubt; inactive = no such curve, though single readings can be large; an effect the other way counts as inactive or inconclusive.

SMILES	Gal4-VP16 FLuc	p53 reactivation	ELG1 repair inh	Giardia kill	BRCA1 expr act	RORg inh
CCc1ccc2c(c1)C(c1ccncc1)=NNC(c1ccccc1)=N2	5.0%	1.0%	?	8.1	60.4%	?
C=CCOC(=O)C1=C(C)NC(SCC(N)=O)=C(C#N)C1c1cccs1 (centres undefined)	-6.2%	-6.8%	-13.0%	10.3	-54.3%	-8.0%
Cc1ccc2c(C(=O)CN3CC(C)CC(C)C3)c(C)[nH]c2c1 (centres undefined)	1.4%	-5.5%	4.7%	·	·	-2.0%
COC(C(=O)N/N=C(\C)CC(=O)Nc1ccc(Cl)cc1C)c1ccccc1 (centres undefined)	-6.1%	-3.5%	7.0%	-8.3	-13.1%	-5.0%
COc1ccc(-c2cn[nH]c2-c2ccc(OCc3ccc([N+](=O)[O-])cc3)cc2O)cc1	2µM*	-15.3%	?	11.3	-64.5%	2.82µM*
CCn1cc(C(=O)NCc2ccc(Cl)cc2)c(=O)c2cc(S(=O)(=O)N3CCc4ccccc4C3)ccc21	·	·	·	·	5.5%	·
COc1ccccc1/C=C/C=N/n1c(C2CCCCC2)n[nH]c1=S	2.51µM*	-21.7%	11.1%	-1.2	-6.6%	1.41µM*
CCc1nnc(NC(=O)c2ccc(S(=O)(=O)N(C)c3ccccc3)cc2)o1	0.562µM*	21.5%	7.3µM*	-28.6	-31.7%	0.447µM*
Cc1ccc(COc2ccc3c(c2)OCO3)cc1	-6.4%	?	?	5.1	?	-33.5%
Cc1cccc2cc(CN(Cc3ccco3)C(c3nnnn3CCc3ccccc3)C(C)C)c(=O)[nH]c12 (centres undefined)	2.3%	16.6%	9.2µM*	4.3	-39.4%	?
Cc1cc(/C=C(\C#N)c2nc3ccccc3[nH]2)c(C)n1C	-28.6%	?	?	-20.8	?	-33.9%
CN(C)CCCNS(=O)(=O)c1ccc(NC2CCCCCC2)c([N+](=O)[O-])c1	20µM*	11.1%	?	-7.9	-65.0%	-13.2%
COc1ccc(-c2cc(C(F)(F)F)n3ncc(C(=O)N(C)Cc4ccccc4)c3n2)cc1	-2.7%	2.1%	14.6µM*	-3.9	-20.4%	-17.1%
COc1ccc(NC(=O)N2CCN(c3cccc(C(F)(F)F)c3)CC2)cc1	4.1%	2.1%	-5.4%	-2.3	-1.5%	-3.9%
Nc1nc2c(C(=O)N3CCOCC3)nnn2c2ccccc12	-24.4%	1.1%	?	4.0	2.82µM*	-42.8%
Cc1ccc(C#CC[N+]2(CC#Cc3ccc(C)cc3)CCCCC2)cc1	7.08µM*	-9.5%	11.6µM*	-11.0	-48.2%	?
CC(=O)c1sc(NC(=O)CCS(=O)(=O)c2ccc(Cl)cc2)nc1C	·	-22.3%	3.1%	-3.5	-65.6%	·
O=c1cc(CSc2ccc(Cl)cc2)nc(-c2ccccn2)[nH]1	4.47µM*	-9.2%	?	-18.3	-71.3%	3.98µM*
O=C(c1ccccc1)C1CC=CCC1C(=O)c1ccccc1 (centres undefined)	·	·	·	-2.1	0.1%	·
CCNC(=S)NNC(=O)c1cc(C)on1	-9.7%	0.4%	-7.3%	-5.7	9.3%	17.8µM*
Cc1ccc(NC(=O)C(=O)NCC2CCCO2)cc1 (centres undefined)	-20.1%	4.6%	?	-17.8	10µM*	-14.3%
CCn1cc(C(=O)NCc2ccco2)c(=O)c2cc(S(=O)(=O)N3CC(C)CC(C)C3)ccc21 (centres undefined)	-4.6%	-3.3%	2.91µM*	4.2	-86.6%	14.3%
O=C1CC(Sc2cccs2)C(=O)N1c1ccccc1 (centres undefined)	7.94µM*	11.6%	13.8%	15.9	0.0%	4.47µM*
Nc1c(N(Cc2ccco2)C(=O)COc2ccc(Cl)cc2)c(=O)[nH]c(=O)n1Cc1ccccc1	·	·	·	-6.1	-13.6%	·
S=C(NCc1ccncc1)NC1CCCCC1	-5.0%	10.9%	-11.9%	39.9	-3.8%	2.9%
SMILES	Gal4-VP16 FLuc	p53 reactivation	ELG1 repair inh	Giardia kill	BRCA1 expr act	RORg inh
COC(=O)CSC1=NS(=O)(=O)c2ccccc21	·	-13.3%	11.0%	-2.9	-14.7%	-23.7%[0.365 µM]
CCCCCC(O)CCc1n[nH]c(=S)n1-c1ccccc1 (centres undefined)	2.2%	-3.1%	4.9%	22.3	-23.6%	6.31µM*
O=C(CCN1C(=O)/C(=C/c2ccccc2)SC1=S)Nc1ccccn1	-8.5%	10.3%	18.4%	0.2	-22.5%	-33.4%
CC1(C)C2(C#N)C(N)=NC3(OCCO3)C12C#N (centres undefined)	-12.5%	3.6%	3.1%	-22.9	0.1%	-13.3%
Cc1cc(C)nc(SCc2ccc(C(=O)N/N=C/c3ccccn3)cc2)n1	14.1µM*	-4.2%	?	2.4	-6.7%	7.08µM*
CCCc1cc(=O)[nH]c(-n2[nH]c3c(c2=O)CCCC3)n1	3.55µM*	-6.5%	?	8.6	-75.4%	2.24µM*
CCc1sc(C(=O)Nc2ccc3nc(C)sc3c2)cc1C	·	8.8%	?	4.6	3.16µM*	·
Clc1cc(Cl)c(Cl)cc1Cl	-3.0%	5.9%	10.7%	27.9	4.5%	11.8%
COc1ccc(S(=O)(=O)N2CCC(C(=O)N(C)Cc3ccc(C)o3)CC2)cc1OC	·	1.1%	16.4µM*	2.7	-11.2%	·
CC(C)CN1CCCC2(CCN(C(=O)c3cccn3C)CC2)C1	-12.3%	·	·	·	·	10.6%
O=c1oc2ccccc2c(O)c1Cc1cc(Cl)c2cccnc2c1O	1.12µM*	3.0%	?	-14.4	-83.5%	0.794µM*
CCCc1nn(C)c(C(=O)Nc2ccccc2)c1Cl	?	?	?	-18.0	76.6%	14.9%
S=C(NCc1ccccc1)NCc1ccccn1	-1.7%	4.7%	12.2%	-2.1	-15.9%	?
Cc1nnc(SCC(=O)NNC(=O)CC#N)[nH]c1=O	-2.3%	-1.8%	11.8%	3.3	0.1%	-10.2%
N/C(=N\OC(=O)Cc1ccc(-c2ccccc2)cc1)c1ccccn1	-20.8%	?	?	2.6	72.5%	21.9%
CCCc1ccc(C(C)NC(=S)NC2CCCCC2)cc1 (centres undefined)	3.55µM*	3.3%	-13.7%	-8.8	-38.1%	2.51µM*
O=c1ccc2ccccc2[nH]1	12.6µM*	·	·	·	·	6.31µM*
Cc1cccc(C)c1NC(=S)NC(=O)CCc1ccccc1	10µM*	2.6%	-20.0%	-3.8	9.7%	2.82µM*
CC1CC(C)(C)NC(=S)N1CC(=O)N1CCN(Cc2ccccc2)CC1 (centres undefined)	5.2%	-2.1%	-12.7%	-0.7	0.4%	-18.6%
O=C(COC(=O)c1cc(S(=O)(=O)N2CCOCC2)c(Cl)cc1Cl)Nc1ncc(C(F)(F)F)cc1Cl	-3.1%	-1.5%	-3.5%	4.8	4.3%	12.2%
O=C(c1cc(=O)[nH]c2ccccc12)N1CCN(S(=O)(=O)c2ccc(Cl)cc2)CC1	·	-4.5%	23.1µM*	-10.8	-1.3%	·
CN(Cc1cc2ccccc2[nH]c1=O)C(=O)COc1ccccc1	6.8%	-3.2%	0.0%	32.9	4.0%	-4.2%
